Laboratory results from PubChem BioAssay (NCATS).
Inconclusive results are not listed. The source made the active and inactive calls. Unless noted, the call rests on the fitted dose curve; in most records, active means well fitted curve in the direction sought with a large enough effect; inconclusive means small, poorly fitted or top-dose-only effect, or another doubt; inactive means no such curve, though single readings can be large; an effect the other way counts as inactive or inconclusive.

Key:
[1] = S16 Schwann cell viability assay (CellTiter-Glo assay) (AID 624031);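 further: cellular ATP luminescence as a viability measure; nearly all actives have a fitted effect of over 70% in size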
Method in brief: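 Native S16 rat Schwann cells, 500-750 cells/well in DMEM with 10% FBS, dosed with compound after overnight culture and incubated 24h at 37 degree Celsius/5% CO2. Viability by CellTiter-Glo luminescence; % activity normalized to no-cell wells and DMSO-treated cells.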

ATS189 = assay: qHTS profiling for inhibitors of Plasmodium falciparum proliferation (AID 504749); further: nearly all actives have a fitted effect of over 60% in size; settings: P. falciparum in erythrocytes, SYBR Green DNA, 72 h; series mostly up to 12.8 µM
Method in brief: (§1)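 Readout was DNA-dye fluorescence from lysed cultures, ex 485/em 535 nm. Parasitized red cells had grown 72 h with compound; data scaled between 0.29 uM artemisinin and DMSO wells and corrected using vehicle-only plates.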

CP185 = assay: as above; settings: P. falciparum in erythrocytes, SYBR Green DNA, 72 h; series mostly up to 12.8 µM
Method in brief: as §1

CP191 = assay: as above; settings: P. falciparum in erythrocytes, SYBR Green DNA, 72 h; series mostly up to 12.8 µM
Method in brief: as §1

CP201 = assay: as above; settings: P. falciparum in erythrocytes, SYBR Green DNA, 72 h; series mostly up to 12.8 µM
Method in brief: as §1

CP247 = assay: as above; settings: P. falciparum in erythrocytes, SYBR Green DNA, 72 h; series mostly up to 12.8 µM
Method in brief: as §1

CP250 = assay: as above; settings: P. falciparum in erythrocytes, SYBR Green DNA, 72 h; series mostly up to 12.8 µM
Method in brief: as §1

CP256 = assay: as above; settings: P. falciparum in erythrocytes, SYBR Green DNA, 72 h; series mostly up to 12.8 µM
Method in brief: as §1

CP262 = assay: as above; settings: P. falciparum in erythrocytes, SYBR Green DNA, 72 h; series mostly up to 12.8 µM
Method in brief: as §1

CP325 = assay: as above; settings: P. falciparum in erythrocytes, SYBR Green DNA, 72 h; series mostly up to 12.8 µM
Method in brief: as §1

CP329 = assay: as above; settings: P. falciparum in erythrocytes, SYBR Green DNA, 72 h; series mostly up to 12.8 µM
Method in brief: as §1

Dd2 = assay: as above; settings: P. falciparum in erythrocytes, SYBR Green DNA, 72 h; series mostly up to 12.8 µM
Method in brief: as §1

JCK = assay: as above; settings: P. falciparum in erythrocytes, SYBR Green DNA, 72 h; series mostly up to 12.8 µM
Method in brief: as §1

N140 = assay: as above; settings: P. falciparum in erythrocytes, SYBR Green DNA, 72 h; series mostly up to 12.8 µM
Method in brief: as §1

PC15 = assay: as above; settings: P. falciparum in erythrocytes, SYBR Green DNA, 72 h; series mostly up to 12.8 µM
Method in brief: as §1

PC49 = assay: as above; settings: P. falciparum in erythrocytes, SYBR Green DNA, 72 h; series mostly up to 12.8 µM
Method in brief: as §1

SC27B = assay: as above; settings: P. falciparum in erythrocytes, SYBR Green DNA, 72 h; series mostly up to 12.8 µM
Method in brief: as §1

TAB113 = assay: as above; settings: P. falciparum in erythrocytes, SYBR Green DNA, 72 h; series mostly up to 12.8 µM
Method in brief: as §1

[2] = biological target: Guanine nucleotide-binding protein G(i) subunit alpha-1 (Homo sapiens) (UniProt P63096); assay: qHTS Assay for Inhibitors of RGS12 GoLoco Motif Activity (Green Fluorophore) (AID 879);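 further: negative values mean loss of peptide binding seen as reduced polarization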
Sequence of Guanine nucleotide-binding protein G(i) subunit alpha-1 (Homo sapiens) (P63096 whole entry, looked up): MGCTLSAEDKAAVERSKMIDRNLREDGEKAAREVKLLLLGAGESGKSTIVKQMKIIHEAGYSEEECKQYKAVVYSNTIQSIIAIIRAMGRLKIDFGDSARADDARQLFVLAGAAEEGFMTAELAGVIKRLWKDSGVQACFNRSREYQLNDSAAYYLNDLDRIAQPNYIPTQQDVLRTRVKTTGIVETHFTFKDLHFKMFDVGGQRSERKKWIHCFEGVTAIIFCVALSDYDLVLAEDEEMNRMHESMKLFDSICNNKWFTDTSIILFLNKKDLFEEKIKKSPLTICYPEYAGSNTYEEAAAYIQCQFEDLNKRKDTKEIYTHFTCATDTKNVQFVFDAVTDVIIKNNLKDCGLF
Method in brief: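 Fluorescence polarization assay: 50 nM Gαi1 with 10 nM FITC-labeled RGS12 GoLoco peptide in 10 mM Tris pH 7.5, 150 mM NaCl, 0.1 mM GDP, 0.05% NP40, 10 min at room temperature with compound.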

[3] = biological target: Pyruvate kinase PKM (Homo sapiens) (UniProt P14618); assay: qHTS Assay for Activators of Human Muscle Pyruvate Kinase (AID 954; active means well fitted curve in the direction sought with a large enough effect, not every such curve was filed as active)
Sequence of Pyruvate kinase PKM (Homo sapiens) (P14618 whole entry, looked up): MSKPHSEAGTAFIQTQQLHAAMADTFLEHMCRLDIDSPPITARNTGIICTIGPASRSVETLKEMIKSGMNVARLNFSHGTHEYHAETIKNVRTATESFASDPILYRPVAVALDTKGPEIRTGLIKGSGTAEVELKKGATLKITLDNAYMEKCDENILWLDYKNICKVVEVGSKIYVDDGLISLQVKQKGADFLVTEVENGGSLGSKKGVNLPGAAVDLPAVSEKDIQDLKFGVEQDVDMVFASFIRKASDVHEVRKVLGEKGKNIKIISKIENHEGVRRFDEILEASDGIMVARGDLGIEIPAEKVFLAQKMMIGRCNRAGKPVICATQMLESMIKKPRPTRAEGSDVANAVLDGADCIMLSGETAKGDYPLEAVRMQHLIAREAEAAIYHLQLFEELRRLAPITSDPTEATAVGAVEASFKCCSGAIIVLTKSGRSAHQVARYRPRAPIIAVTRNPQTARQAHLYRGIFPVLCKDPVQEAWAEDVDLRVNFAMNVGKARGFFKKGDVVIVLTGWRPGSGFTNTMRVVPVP
Method in brief: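 Purified human PKM2 (0.1 nM) with 0.5 mM PEP (Km) and 0.1 mM ADP in 50 mM imidazole pH 7.2, KCl, MgCl2, 1 h at room temperature; ATP formed read by coupled luciferase luminescence. Normalized to no-enzyme/110 uM thiadiazolimine inhibition; 0.3 nM enzyme column for activation.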

Measured: Potency

CO[C@H]1C[C@@H](O[C@@H]2[C@H](C)[C@H](O[C@@H]3O[C@@H](C)C[C@@H](N(C)C)[C@@H]3O)[C@H](C)C[C@]3(CO3)C(=O)[C@H](C)[C@H](O)[C@H](C)[C@H](C)OC(=O)[C@@H]2C)O[C@@H](C)[C@H]1O
not listed: [2] | [3]
inactive: all other assays above

CN(N=O)C(=O)N[C@H]1[C@@H](O)[C@H](O)[C@H](CO)O[C@@H]1O
not listed: [2] | [3]
inactive: all other assays above

C[C@@H](CN(C)C)CN1c2ccccc2CCc2ccccc21
not listed: [1] | CP191 | Dd2 | N140
inactive: all other assays above

CC(C)COC[C@H](CN(Cc1ccccc1)c1ccccc1)N1CCCC1
inactive: [2] | [3]

O=c1[nH]c(=O)n([C@@H]2C[C@H](O)[C@H](CO)O2)cc1I
not listed: [2] | [3]
inactive: all other assays above

CN[C@@H]1[C@H](O[C@@H]2O[C@H](CO)[C@@H](N)[C@H](O)[C@@H]2O)O[C@H]2C[C@@H](N)[C@@H](O[C@H]3[C@@H](O)[C@H](O)[C@H](N)C[C@@H]3N)O[C@H]2[C@H]1O
not listed: [2] | [3]
inactive: all other assays above

CCN(CC)CC#CCOC(=O)[C@@](O)(c1ccccc1)C1CCCCC1
inactive: [2] | [3] | [1] | CP250 | CP262 | CP325 | JCK | N140 | SC27B | TAB113

C[n+]1ccccc1/C=N\O
not listed: [2] | [3]
inactive: all other assays above
